Test results: PubChem BioAssay (NCI)
Where “and” joins values, the source holds several entries; their conditions need not be identical. Identical values can stand only once. Compounds without any hit were thinned out: in the full panel of roughly 83,000, 20% have a hit.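 The endpoint reported here, percent growth, reads 100 for growth as untreated, 0 for no net growth and -100 for all cells dead.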 Calls of active or inactive are those of the source. The calls were made as follows: active = growth percent below 10; inactive = the rest.

Each compound was assayed on OVCAR-4 ovarian (assay: NCI-60 one-dose screen, 48 h (100 = growth as untreated, 0 = no growth, -100 = all killed)). Conditions: 10 µM unless noted.

Row | SMILES | growth
1 | CCCc1cc(C(N)=S)ccn1 | 110% (inactive)
2 | C#CCn1cnc2cnc(Nc3cccc(NC(=O)CCl)c3)nc21 | 13% [6.25 µM] (inactive)
3 | CC1=C2[C@@H](CC1)[C@]1(C)O[C@@](C3CC3)(C[C@H]1OC(=O)CO)[C@H]2OC(=O)/C=C/c1ccccc1 | 110% (inactive)
4 | CCCn1nc(C(=O)N2CCCCC2)c2c1CCC(N1CCC(c3ccncc3)CC1)C2 (centres undefined) | 103% (inactive)
5 | Cc1c(O)c(O)cc2c3c(oc12)CC(c1ccc2c(c1)OCO2)CC3=O (centres undefined) | 89.4% (inactive)
6 | COc1ccc(Nc2nn3c(SCC(=O)c4ccc(C)cc4)nnc3s2)cc1 | 108% (inactive)
7 | N#Cc1c(-c2cccc(F)c2)cc(-c2cccnc2)[nH]c1=O | 113% (inactive)
8 | O=[N+]([O-])c1ccc2[nH]c3nccc(NCc4cccc(Cl)c4)c3c2c1 | -35% (active)

Same assay, conditions: 100 µM

Row | SMILES | growth
9 | CCN(Cc1ccccc1)c1ccc(/C=C2\COc3ccccc3C2=O)cc1 | 52.1% (inactive)
10 | CC(=O)/C=C/c1ccc(OCc2ccc(C(C)(C)C)cc2)cc1 | 33.8% (inactive)
11 | CC(=O)/C=C/c1ccc(N(CCO)Cc2ccc(C(C)(C)C)cc2)cc1 | -89.2% (active)
12 | O=C(/C=C/c1cccc(Oc2ccc(Cl)cc2)c1)c1ccccc1 | -80.1% (active)
13 | COc1ccc(C(=O)/C=C/c2ccc(OCc3cccc(C(F)(F)F)c3)c(OC)c2)cc1OC | 20.3% (inactive)
14 | CC(=O)/C=C/c1ccc(OCc2ccc(Cl)cc2)cc1 | 43.4% (inactive)
15 | COc1ccc(C(=O)/C=C/c2ccc(OCc3ccc(Cl)cc3)cc2)cc1OC | -4.25% (active)
16 | CC(=O)/C=C/c1ccc(N(C)Cc2ccc(C(C)(C)C)cc2)cc1 | -68.9% (active)

The compounds below were run on SK-OV-3 ovarian in the same assay as above. Conditions: 10 µM.

Row | SMILES | growth
17 | CCN(Cc1ccccc1)c1ccc(/C=C2\COc3ccccc3C2=O)cc1 | 89.4% (inactive)
18 | CC(=O)/C=C/c1ccc(OCc2ccc(C(C)(C)C)cc2)cc1 | 77.8% (inactive)
19 | CC(=O)/C=C/c1ccc(N(CCO)Cc2ccc(C(C)(C)C)cc2)cc1 | 83.7% (inactive)
20 | O=C(/C=C/c1cccc(Oc2ccc(Cl)cc2)c1)c1ccccc1 | 114% (inactive)
21 | COc1ccc(C(=O)/C=C/c2ccc(OCc3cccc(C(F)(F)F)c3)c(OC)c2)cc1OC | 88.7% (inactive)
22 | CC(=O)/C=C/c1ccc(OCc2ccc(Cl)cc2)cc1 | 110% (inactive)
23 | COc1ccc(C(=O)/C=C/c2ccc(OCc3ccc(Cl)cc3)cc2)cc1OC | 120% (inactive)
24 | CC(=O)/C=C/c1ccc(N(C)Cc2ccc(C(C)(C)C)cc2)cc1 | 98.4% (inactive)

Same assay, conditions: 10 µM unless noted

Row | SMILES | growth
25 | CCOC(=O)c1ccc(Nc2ncnc3c2cnn3-c2cccc(F)c2)cc1 | 120% (inactive)
26 | O=S(=O)(O)c1ccc(N=Nc2ccc(N=Nc3cccc4ccccc34)c(S(=O)(=O)O)c2)cc1 | 85.4% (inactive)
27 | CC[C@@H]1NC(=O)[C@H]([C@H](O)[C@H](C)C/C=C/c2ccc(CN3C(=O)C(C)=C(C)C3=O)cc2)N(C)C(=O)[C@H](C(C)C)N(C)C(=O)[C@H](CC(C)C)N(C)C(=O)[C@H](CC(C)C)N(C)C(=O)[C@@H](C)NC(=O)[C@H](C)NC(=O)[C@H](CC(C)C)N(C)C(=O)[C@H](C(C)C)NC(=O)[C@H](CC(C)C)N(C)C(=O)CN(C)C1=O | 83.4% (inactive)
28 | COc1nc(=O)n(C2C=CC(=O)O2)cc1F (centres undefined) | 98.7% (inactive)
29 | COc1ccc(-c2csc(NC(=O)CN3CCN(CCO)CC3)n2)cc1NS(=O)(=O)c1cccc2c(N(C)C)cccc12 | 90.7% (inactive)
30 | O=C1/C(=C/c2ccc(-c3cccc(C(F)(F)F)c3)o2)SC(=S)N1CCc1ccc(O)cc1 | 85.4% (inactive)
31 | BrC1=C(Br)C(Br)(Br)C(Br)=C1Br | 108% (inactive)
32 | OCc1cc(CN2CCCCC2)c(O)c2ncccc12 | 49.4% (inactive)
33 | COc1ccc(C2=C(CN)C(O)NC(=NCC(=O)c3ccc4ccccc4c3)N2)cc1 (centres undefined) | 89.4% (inactive)
34 | N#CSc1c[nH]c2ccc(/C=C/C(=O)/C=C(/C=C/c3ccc4[nH]cc(SC#N)c4c3)OB(F)F)cc12 | 98.4% (inactive)
35 | CN(C)CCNc1ncc(F)c(-c2cnc3cc(-c4cnn(C)c4)ccn23)n1 | 21% [30 µM] (inactive)
36 | COc1ccc(Oc2nc(Nc3ccc(N4CCOCC4)cc3)ncc2NC(=O)c2cc(OC)cc(OC)c2)cc1 | 102% (inactive)
37 | COc1ccc2c(c1)oc1c(C)c3c(c(C)c12)C(=O)N(Nc1ccccc1)C3=O | 92% (inactive)
38 | COc1ccc(/C=C2/C(=O)N=C3N2NC(c2ccccc2)=CN3c2ccccc2)cc1 | 107% (inactive)
39 | O=C1/C(=C/c2ccccc2[N+](=O)[O-])Cc2ccccc21 | 70.4% (inactive) and 95.2% (inactive)
40 | COc1ccc2c(c1)CCNC21C(=O)Nc2c(Br)cc(Br)cc21 (centres undefined) | 84.2% (inactive)
41 | O=C(N/N=C/c1ccc(O)cc1O)c1cccc(Nc2ccnc(C(F)(F)F)c2)c1 | 25.1% (inactive)
42 | O=C(c1cccc(Br)c1)N1CCN(c2ccnc3cc(Cl)ccc23)CC1 | 98.3% (inactive)
43 | CCCCCC#CC1OC23CCCCC2C(C#N)(C(=N)O3)C1(C#N)C#N (centres undefined) | 111% (inactive)
44 | COc1ccc(-c2c[nH]c(C(=O)O)c2-c2cc(OC)c(OC)c(OC)c2)cc1 | 53.2% (inactive)
45 | NC(N)=NC(N)=NCCCc1ccco1 | 103% (inactive)
46 | CN1Cn2c(ccc2C(F)(F)F)C(=O)CS1(=O)=O | 106% (inactive)
47 | CCCc1cc(C(N)=S)ccn1 | 100% (inactive)
48 | C#CCn1cnc2cnc(Nc3cccc(NC(=O)CCl)c3)nc21 | 15.3% [6.25 µM] (inactive)
49 | CC1=C2[C@@H](CC1)[C@]1(C)O[C@@](C3CC3)(C[C@H]1OC(=O)CO)[C@H]2OC(=O)/C=C/c1ccccc1 | 99.3% (inactive)
50 | CCCn1nc(C(=O)N2CCCCC2)c2c1CCC(N1CCC(c3ccncc3)CC1)C2 (centres undefined) | 109% (inactive)
51 | Cc1c(O)c(O)cc2c3c(oc12)CC(c1ccc2c(c1)OCO2)CC3=O (centres undefined) | 85.4% (inactive)
52 | COc1ccc(Nc2nn3c(SCC(=O)c4ccc(C)cc4)nnc3s2)cc1 | 79.2% (inactive)
53 | N#Cc1c(-c2cccc(F)c2)cc(-c2cccnc2)[nH]c1=O | 99.6% (inactive)
54 | O=[N+]([O-])c1ccc2[nH]c3nccc(NCc4cccc(Cl)c4)c3c2c1 | 91.9% (inactive)
